Source: publication PMC7819943, “Rice protein-binding microarrays: a tool to detect cis-acting elements near promoter regions in rice”
The full ranking holds about 35,000 sequences; the median of “fluorescence intensity (a.u.)” is about 10,000, and the highest 2% start at about 52,000. The full list was thinned out, with the highest values kept by preference.

biological target: T1, OsWOX13 (Oryza sativa, UniProt Q5QMM3 1-267); test: protein-binding microarray (RPBM); PBS, 2% BSA, 51.3 ng/ul salmon testes DNA, 50 uM zinc acetate, 200 nM TF, 25 C, 1 h; high values mean tight binding; settings: protein: recombinant; tags: N-terminal polyhistidine and DsRed monomer fusion (pET32a); label: CyDye5-dUTP incorporated in the synthesized complementary strand; 3' TTTTT single-stranded linker to array surface; dsDNA, one strand shown
T1 sequence: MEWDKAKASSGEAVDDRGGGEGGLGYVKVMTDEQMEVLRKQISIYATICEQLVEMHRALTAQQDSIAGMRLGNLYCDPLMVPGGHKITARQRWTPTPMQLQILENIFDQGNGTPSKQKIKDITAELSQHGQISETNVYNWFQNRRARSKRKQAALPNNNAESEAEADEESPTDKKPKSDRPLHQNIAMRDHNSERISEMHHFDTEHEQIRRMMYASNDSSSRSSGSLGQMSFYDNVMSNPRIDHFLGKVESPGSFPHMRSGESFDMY
How it was run: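 Transcription factors, each fused N-terminally to a polyhistidine tag and DsRed, were expressed in E. coli BL21-CodonPlus and purified on Ni–NTA. A custom Agilent array was made double-stranded by primer extension with Cy5-dUTP and blocked with 2% BSA. It was incubated with 200 nM protein in PBS, 2% BSA, salmon testes DNA and 50 µM zinc acetate at 25 °C for 1 h, then washed. The binding signal is per-feature fluorescence intensity (arbitrary units) read on an Axon 4000B scanner.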

Row | Sequence | binding signal
1 | GTGATTGGATCTGTAATTATCAATCTCTCTCTCTCTCTCTCGGAGTCACCTAGTGCAG | 64600 fluorescence intensity (a.u.)
2 | TAACTAATTAGTTAACTAATCGTCAATGTCACTAGCTTCTCGGAGTCACCTAGTGCAG | 45100 fluorescence intensity (a.u.)
3 | ATTGATTGATCAAGACTGCATGGCAATACTCGACGTGCTGCGGAGTCACCTAGTGCAG | 64800 fluorescence intensity (a.u.)
4 | GTAGATAATTAAATCGGATTAGCATTAGATAATCAAGCAACGGAGTCACCTAGTGCAG | 37000 fluorescence intensity (a.u.)
5 | TCCCTGAATTTTAGGAGTGATTGGACCTAAAGTTGAGGAGCGGAGTCACCTAGTGCAG | 17200 fluorescence intensity (a.u.)
6 | ATGACTATTTTCACCTATAATTATAAGTTATGGAACAATACGGAGTCACCTAGTGCAG | 4820 fluorescence intensity (a.u.)
7 | TTGGACACTAATTATAAATATTAAATATAGACTATTAATACGGAGTCACCTAGTGCAG | 4640 fluorescence intensity (a.u.)
8 | ACCTTTTCCGCGTGTTGTGTCTGTTTGTTGAAGATGAATTCGGAGTCACCTAGTGCAG | 3280 fluorescence intensity (a.u.)
9 | TAATAATTTGGGGAGCTTAATTGCTATCCAGTGATATATACGGAGTCACCTAGTGCAG | 11100 fluorescence intensity (a.u.)
10 | ATAAATAGTAATTGACATTAAGAATGGGACCCACACTCTACGGAGTCACCTAGTGCAG | 53000 fluorescence intensity (a.u.)
11 | CGTTTAATTGTGTATATATATAGCCACATTAAAGTACACACGGAGTCACCTAGTGCAG | 11100 fluorescence intensity (a.u.)
12 | GATTTATTGACATCTATATGAATATAGACATTGATAAAAGCGGAGTCACCTAGTGCAG | 8710 fluorescence intensity (a.u.)
13 | CCGTGATTAGCCATAAGTGCTACAGTAACCCACATGTGCTCGGAGTCACCTAGTGCAG | 57900 fluorescence intensity (a.u.)
14 | ATTTTCTCAATTTATCTCACTCATATAAACTCCAAATTGGCGGAGTCACCTAGTGCAG | 6170 fluorescence intensity (a.u.)
15 | ACTGATAACTTCCAACTGATAATTGGAGAAGGAGGGTTTGCGGAGTCACCTAGTGCAG | 12400 fluorescence intensity (a.u.)
16 | CTGATTAAGATCACTAATTGATCTGTCCACATTGCATCCTCGGAGTCACCTAGTGCAG | 54800 fluorescence intensity (a.u.)
17 | AATAACACAATTGTTGATAATTGTTGGATTACTTTGTGAGCGGAGTCACCTAGTGCAG | 16000 fluorescence intensity (a.u.)
18 | GGCAAATTAACCAAGTTAGCTGCAGCTGCAGCTGGGATGGCGGAGTCACCTAGTGCAG | 9780 fluorescence intensity (a.u.)
19 | CTTTTAAATGTAGTATAATTATATTATAACTAATAACTAGCGGAGTCACCTAGTGCAG | 18300 fluorescence intensity (a.u.)
20 | TGGGATAATTAACTCGTAATGATCCCCAAATGCGTGCGTACGGAGTCACCTAGTGCAG | 28300 fluorescence intensity (a.u.)
21 | TTTTAAACTAATACTTAATTAATCATATATTAATTAGGTACGGAGTCACCTAGTGCAG | 19200 fluorescence intensity (a.u.)

Row | Sequence | binding signal
22 | TAGTCGTGTCAATTTGGAAAATTGGAAAGCCGTGGGGAGACGGAGTCACCTAGTGCAG | 11400 fluorescence intensity (a.u.)
23 | TGTCACATCACATCGATCATTGATTTCACTTTGATTCCTCCGGAGTCACCTAGTGCAG | 5220 fluorescence intensity (a.u.)
24 | TGTTAGATGATAAAACATGATTAATATTTTATGTGTGACTCGGAGTCACCTAGTGCAG | 4360 fluorescence intensity (a.u.)
25 | CTTGTCAATCTACAGAGAGTCCACGAGTTAGTAGTATGTGCGGAGTCACCTAGTGCAG | 8690 fluorescence intensity (a.u.)
26 | AATCTCCTAATTATGTATTGCCCAAATCCATTTATTTTCCCGGAGTCACCTAGTGCAG | 7170 fluorescence intensity (a.u.)
27 | ATTTGAATAATTAGGGAGTCTATGAACAGAAACATAGACCCGGAGTCACCTAGTGCAG | 6000 fluorescence intensity (a.u.)
28 | CCCTAATTATGGTACGTGTTGATCGTGCCACTTCTTCCTCCGGAGTCACCTAGTGCAG | 39500 fluorescence intensity (a.u.)
29 | AGTGTAATTAACTTTCTTCTTCTCTCCAACTGCTTCAGCTCGGAGTCACCTAGTGCAG | 11200 fluorescence intensity (a.u.)
30 | GTCATTGATTGATCAAGGGATCAATGCAAAACAACGCATTCGGAGTCACCTAGTGCAG | 20300 fluorescence intensity (a.u.)
31 | AGTTAATGAAATAATGCCAGCCTGCTGTCTTCTGATTATCCGGAGTCACCTAGTGCAG | 6010 fluorescence intensity (a.u.)
32 | AAACAGACAAACTACACTAATTGTGATGACTCTGGATTTTCGGAGTCACCTAGTGCAG | 8340 fluorescence intensity (a.u.)
33 | TATTGATTGATTGGTTAGTACTACAGTACTGTAGGAGTGGCGGAGTCACCTAGTGCAG | 64700 fluorescence intensity (a.u.)
34 | GCAGCCTAGATTGACAATAGATGAATTGGAGCTAGTAGTGCGGAGTCACCTAGTGCAG | 35400 fluorescence intensity (a.u.)
35 | ACTTGATTTCTCTGTTGGAAGATGGGTATATTTCGAGACCCGGAGTCACCTAGTGCAG | 17200 fluorescence intensity (a.u.)
36 | TTATAACACAAATAATATAATAGATATATAGACTGTTGTCCGGAGTCACCTAGTGCAG | 3650 fluorescence intensity (a.u.)
37 | GCTGCTCGGATTTGATTGATTGATTGATTGGCGGGTGGTCCGGAGTCACCTAGTGCAG | 64500 fluorescence intensity (a.u.)
38 | GCTCGATTGGATAATTCTTCTGCATAACTAGCCAGTGGAGCGGAGTCACCTAGTGCAG | 26800 fluorescence intensity (a.u.)
39 | GTAATAATTGATTGGTTCAGAAATTAATCACTAATTGTCCCGGAGTCACCTAGTGCAG | 65000 fluorescence intensity (a.u.)
40 | AGTCAGCTGATTTAAATATAAACAGGGGTAAGAATTTAAGCGGAGTCACCTAGTGCAG | 15000 fluorescence intensity (a.u.)
41 | TACATCCCTACTAATTGTGTCATGTATCAATAATGATATGCGGAGTCACCTAGTGCAG | 3560 fluorescence intensity (a.u.)
42 | AGCTAAATTGATTCGTGCACCCAAGTCAACAAGAAAACGTCGGAGTCACCTAGTGCAG | 38900 fluorescence intensity (a.u.)
